# Screening results as filed in PubChem.
# Shown are actives, neighbours in structure and some others; about 0.4% of the full set was active somewhere.
# AID inh = blocks human AID cytidine deaminase activity | Potency, µM (series often up to 115 µM), actives largely listed as inhibitors | Q9GZX7 | AID deamination FRET fluorescence, UDG-coupled, 4 h | 91,000 compounds, 0.32% hits; further: nearly all actives have a fitted effect of over 25% in size
# Target sequence (Q9GZX7 whole entry, looked up): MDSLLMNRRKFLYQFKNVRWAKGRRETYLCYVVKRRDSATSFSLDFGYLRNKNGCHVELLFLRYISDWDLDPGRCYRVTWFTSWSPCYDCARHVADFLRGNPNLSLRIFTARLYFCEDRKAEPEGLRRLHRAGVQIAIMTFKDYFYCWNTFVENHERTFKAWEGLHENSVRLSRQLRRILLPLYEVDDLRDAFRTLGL
# UDG counterscr = blocks uracil-DNA glycosylase in AID counter-screen. FRET deamination/UDG coupled assay, UDG read, 4 h. Potency, µM (series often up to 115 µM), inactives show at the highest dose activity change, negative = inhibition, usual class: inhibitors. 91,000 compounds, 0.14% hits. AID 1347430; further: nearly all actives have a fitted effect of over 65% in size
# * = called active by the depositor; i = inactive; ? = inconclusive; ! = repeats disagree; [ ] = remark or other dose. The call rests on the fitted dose curve; in most records, active means well fitted curve in the direction sought with a large enough effect; inconclusive means small, poorly fitted or top-dose-only effect, or another doubt; inactive means no such curve, though single readings can be large; an effect the other way counts as inactive or inconclusive. On the % scale 0 is the no-effect control and ±100 the full control effect; potency means the concentration at half of the fitted maximal effect.
SMILES,AID inh,UDG counterscr
Fc1ccc(NCc2ccccc2F)cc1,i,3%
COc1ccc(-c2nc3c(c(SCC(=O)Nc4cccc(O)c4)n2)Cc2c(CO)cnc(C)c2O3)cc1,45µM*,-15%
Cc1ccc(-n2c(SCC(=O)Nc3ccccc3F)nc3c(=O)[nH]cnc32)cc1,i,-8%
Cc1ccc(C(C)C)c(OCC(=O)N2CCC(c3nc4ccccc4o3)CC2)c1,40µM*,-4%[57.5 µM]
c1ccc(CN2CCC(=NNc3nncc4ccccc34)CC2)cc1,i,5%
COc1cc(NC(=O)CC(c2ccc(C)cc2)N2Cc3ccccc3C2=O)cc(OC)c1 (configuration not stated),45µM*,-24%
CCOc1ccccc1OCCCn1c(-c2ccc(Cl)cc2)nc2ccccc2c1=O,i,-5%
CN(CCCNC(=O)c1cc2c(Cl)nc3ccccc3c2s1)Cc1ccccc1,22µM*,-7%
O=C(NCc1coc(-c2cccs2)n1)c1ccc(Cl)cc1Cl,i,-3%
Cc1cc(-c2ccc(C)c(S(=O)(=O)N3CCCC(C)C3)c2)on1 (configuration not stated),25µM*,12%
COc1cc(/C=C/C(=O)c2ccc(OCC#N)cc2)ccc1OCCC(C)C,i,-6%
Cc1ccc(CN(Cc2ccco2)C(=O)COc2c(C)cc(C)cc2C)cc1,?,-30%
C/C(=N/NC(N)=S)C1CC2CCC1C2 (configuration not stated),i,-7%
CCCCOc1ccc(C(=O)N(Cc2ccc(C(C)C)cc2)C2CCS(=O)(=O)C2)cc1 (configuration not stated),25µM*,-10%
CCOC(=O)N1CCc2c(sc(NCc3cccc(F)c3)c2C(=O)Nc2ccc(OC)cc2)C1,i,?
Cc1ccc(C)c(OCCn2c(C3CC(=O)N(Cc4ccc(F)cc4)C3)nc3ccccc32)c1 (configuration not stated),28µM*,79µM*
Cc1ccc(Nc2c(-c3c[nH]c4ccccc34)nc3cc(C)ccn23)cc1,?,79µM*
COc1ccc(Nc2nc(NCCO)c3nccnc3n2)cc1,i,1%
Cc1ccc(NS(=O)(=O)c2ccc(NN)c([N+](=O)[O-])c2)c(C)c1,i,-5%
O=C1CC(c2nc3ccccc3n2CCCCOc2ccccc2)CN1c1ccccc1Cl (configuration not stated),?,89µM*
C=Cc1ccc(CSc2nc(-c3ccc(Cl)cc3)nc3c2Cc2c(CO)cnc(C)c2O3)cc1,i,-9%
N#C/C(=C\c1ccnc2ccccc12)c1nc2ccccc2s1,?,79µM*
Cc1cc(C)cc(NC(=O)COCc2cc(-c3ccc4c(c3)OCO4)on2)c1,?,79µM*
Cn1nc(-c2ccc(OCC(=O)N3CCOCC3)cc2)c2ccccc2c1=O,i,3%
CCCCN(C)CC(O)Cn1cc(/C=C/C(=O)c2ccc(OCC)cc2)c2ccccc21 (configuration not stated),?,-17%
SMILES,AID inh,UDG counterscr
COc1ccc(Cl)cc1NC(=O)C1CCN(c2nccnc2Oc2ccccc2C)CC1,i,89µM*
Clc1ccc2c(NN=C3CCCC3)ccnc2c1,i,-12%
COc1ccc(CCNC(=O)Cn2c(=O)c3cccn3c3ccc(F)cc32)cc1OC,79µM*,8%[57.5 µM]
CCn1cc(C(=O)NCCc2ccc(OC)c(OC)c2)c(=O)c2cc(S(=O)(=O)N3CCCCCC3)ccc21,i,-15%
Cc1ccc(C2=NC(c3ccccc3)=Nc3ccc(Cl)cc3N2)cc1,i,?
COC(=O)c1ccc(COC(=O)c2cc3c(s2)CCC3)o1,i,-3%
CCN(CC)C(=O)c1sc2c(c1C)c(=O)n(-c1ccc(Cl)c(Cl)c1)c(=O)n2Cc1cc(=O)n2ccccc2n1,89µM*,?
COc1cccc(Cn2c(=O)c3sccc3n(CC(=O)N(C)C3CCCCC3)c2=O)c1,i,-5%
NCC1CCN(CCO)C1 (configuration not stated),i,-4%
O=C(Nc1c(N2CCCC2)c2ccccc2oc1=O)C1CC(=O)N(c2ccccc2)C1 (configuration not stated),i,5%
CCCCN(CCCC)CC(O)Cn1cc(/C=C/C(=O)c2ccccc2)c2ccccc21 (configuration not stated),32µM*,-16%
CCOC(=O)c1cc(-c2ccco2)nc2c1c(C)nn2-c1ccccc1Cl,i,-5%
CCCCSCCCNC(=O)C1CCN(Cc2nc(-c3cccc(Br)c3)oc2C)CC1,i,?
CCOc1ccccc1NC(=O)C(CC)Sc1nc2ncccc2[nH]1 (configuration not stated),i,-2%[57.5 µM]
COCc1cccc(C(=O)NCc2ccc(C(=O)OC)cc2)c1,i,-13%
O=Cc1ccc(-c2cc(Cl)c(Cl)cc2Cl)o1,i,4%
Cc1ccc2nc(Cl)c3cc(C(=O)N4CCCCC4C)sc3c2c1 (configuration not stated),?,-4%
COc1ccc(CNc2oc(-c3ccco3)nc2C#N)cc1,i,-8%
COc1ccc2c(c1)Cc1sc(NC(=O)c3cccc(Br)c3)nc1-2,50µM*,-19%
Oc1ccc(/C=C/c2nc(-c3ccc(F)cc3)cs2)cc1,i,0%
CN(C)c1ccc(C(=O)OC(C(=O)c2ccccc2)c2ccccc2)cc1 (configuration not stated),i,-6%
COc1ccccc1C1NC(=S)NC2=C1CCc1ccccc12 (configuration not stated),i,-2%
CCc1ccccc1N(C)C(=O)c1nn(C)c2c1CSc1ccccc1-2,?,-4%[57.5 µM]
CCC(NC(C)C)C(O)c1ccc(O)c(O)c1 (configuration not stated),45µM*,-12%
COCCCNC(=O)c1oc2c(c1C)-c1nn(Cc3cccc(Cl)c3)cc1CC2,89µM*,-14%[57.5 µM]
SMILES,AID inh,UDG counterscr
CC(=O)N1N=C(c2c(-c3ccccc3)c3cc(Cl)ccc3n(C)c2=O)CC1c1cccs1 (configuration not stated),45µM*,-18%
CCC(Sc1nc2c(sc3ccccc32)c(=O)n1CCc1ccccc1)C(=O)N(CC)CC (configuration not stated),i,9%
COc1ccc(/C=C/C(=O)c2cccs2)cc1O,i,-15%
Cc1nn(-c2ccccc2)c(OC(=O)C(C)C)c1Sc1ccc(Cl)cc1,?,-21%
CC(Sc1nc2ccc(F)cc2c(=O)[nH]1)C(=O)NC1CC1 (configuration not stated),i,3%
CCOC(=O)c1c(C)oc2nc(C)nc(NCc3ccc(Cl)cc3)c12,i,8%
O=c1[nH]nc(-c2ccc(N3CCCCC3)c([N+](=O)[O-])c2)c2ccccc12,i,-1%
CNc1oc(-c2ccc(Cl)cc2)nc1S(=O)(=O)c1ccc2c(c1)OCCO2,i,2%
CCN1CCN(c2nc3ccccc3nc2C(C#N)S(=O)(=O)c2cccc(C)c2)CC1 (configuration not stated),i,-4%
COc1ccc(C(=O)Nc2ccc(NC(=O)c3cccs3)cc2)cc1OC,63µM*,-19%
COc1ccc(CNC(=O)c2cnn3c(C)c(Cc4c(F)cccc4Cl)c(C)nc23)cc1,35µM*,-17%
CCN(CC)CCCNC(=O)c1oc2c(c1C)-c1nn(Cc3ccc(Cl)cc3)cc1CC2,i,-12%[57.5 µM]
Cc1ccc(Cl)cc1N1CCN(C(=O)Cn2cnc3nc4c(cc3c2=O)CCCC4)CC1,40µM*,?
COc1ccc(CNCCC(c2ccccc2)c2ccc3c(c2)OCO3)cc1 (configuration not stated),45µM*,5%
